Rows were chosen to be rich in hits. Some 15% of all compounds tested hit in one or more screens of this group.
Pf growth 96h: inhibits malaria parasite growth, 96 h; 320,000 tested, 6.9% active; AID 504834; P. falciparum luciferase reporter growth, 96 h; Potency, µM (highest dose often 28.7 µM), without a hit: top-dose activity change, negative = inhibition, hits mostly inhibitors; also: potency is read from the fitted curve at half-maximal effect; % is scaled to controls: 0 for no effect and ±100 for the full control effect
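Two-generation exposure (96 h) targets delayed-death phenotype. Reporter parasites carrying integrated firefly luciferase, in red cells at 2% hematocrit and 0.05% parasitemia final, kept at 37 C, 5% CO2; luminescence loss indicates inhibition.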
SARS PLpro yeast: SARS-CoV PLP inhibition in yeast | AID 485353 | Potency, µM (highest dose often 32.9 µM), for the others: at the highest dose activity, positive = growth rescue, most hits filed as activators | 330,000 tested, 0.19% active | S. cerevisiae expressing SARS-CoV PLpro, growth rescue; calls by dose curve; also: potency is read from the fitted curve at half-maximal effect; 0% is about no effect; nearly all actives have a fitted effect of over 55% in size
Sm TGR inh: inhibitors of Schistosoma mansoni thioredoxin glutathione reductase; purified TGR, DTNB reduction, TNB absorbance 405 nm; Potency, µM (doses to about 114 µM), for the others: top-dose activity change, negative = inhibition, most hits filed as inhibitors; 360,000 tested, 3% active; also: potency is read from the fitted curve at half-maximal effect; % is scaled to controls: 0 for no effect and ±100 for the full control effect; nearly all actives have a fitted effect of over 60% in size
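TGR 20 nM + NADPH 100 uM (dispensed conc.), cpd preinc 15 min RT; start with NADPH (500 uM addition) then DTNB (15 mM addition). Kinetic TNB absorbance, 405 nm filter. Four-parameter Hill fit across titration.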
Pf growth 48h: P. falciparum growth inhibition at 48 hours (one generation); P. falciparum luciferase growth in erythrocytes, 48 h; Potency, µM (series often up to 28.7 µM), inactives show at the highest dose activity change, negative = inhibition, actives largely listed as inhibitors; 310,000 tested, 5.9% active; also: potency is read from the fitted curve at half-maximal effect; % is scaled to controls: 0 for no effect and ±100 for the full control effect
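Read-out is firefly luciferase luminescence from an integrated reporter in P. falciparum, so falling signal marks reduced parasite growth. Infected erythrocytes were at 2% hematocrit and 0.1% parasitemia (final) in Albumax-supplemented RPMI 1640.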
HCMV antiviral: human cytomegalovirus inhibition | activity change, negative = inhibition, % at 57.5 µM | HFF cells, HCMV-luciferase reporter, 72 h; hits give low values | 410,000 tested, 4.5% active | AID 1259415; in the data active = activity change below about -60%; inconclusive = no clear call, values can overlap the other calls; inactive = above about -39%; also: % is scaled to controls: 0 for no effect and ±100 for the full control effect
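After 16 h attachment at 37C, HFF cells received test compound and HCMV-luciferase (1 PFU/cell); reporter luminescence read 72 h later, data normalized against buffer-only and known inhibitor Salinomycin.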
HCV inhibitor: blocks hepatitis C virus | Huh7.5.1 HCVcc-Cre infection, luciferase reporter, 44 h | Potency, µM (series often up to 41.8 µM), for inactives: at the top dose activity change, negative = inhibition, usual class: inhibitors | 340,000 tested, 3.4% active; also: potency is read from the fitted curve at half-maximal effect; % is scaled to controls: 0 for no effect and ±100 for the full control effect
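Luciferase read-out (15 sec integration) after a 15 min room-temperature substrate step quantifies HCVcc-Cre infection. Cells, 1,000 per well, had compound added 4 h post-plating, then virus at ~0.5 moi, and were cultured 44 h.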
An asterisk follows results filed as active; ? = inconclusive; nt = no result shown; [ ] = remark or other dose. Unless noted, calls follow the shape of the dose curve; as a rule, active = well fitted curve in the direction sought with a large enough effect; inconclusive = small, poorly fitted or top-dose-only effect, or another doubt; inactive = no such curve, though single readings can be large; an effect the other way counts as inactive or inconclusive.

SMILES	Pf growth 96h	SARS PLpro yeast	Sm TGR inh	Pf growth 48h	HCMV antiviral	HCV inhibitor
O=c1[nH]c2cc3c(cc2cc1CN(Cc1cccs1)Cc1nnnn1Cc1ccco1)OCCO3	12µM*	12%	11µM*	?	-7	-3%
CC(/C=N/Nc1ncc(C)c(=O)[nH]1)=C\c1ccccc1	13%	3%	-6%	-10%	42	0%
FCCCOc1ccc(-c2nccc(-c3ccccn3)n2)cc1	39%	-1%	-20%	1%[0.00184 µM]	142	-18%
Cc1cccc(C(C)C)c1NC(=O)COC(=O)CCC(=O)N(CC(C)C)c1c(N)n(CC(C)C)c(=O)[nH]c1=O	nt	nt	nt	nt	4	nt
CC1CN(C(=O)N2CCC(C(=O)N3CCN(c4ccccc4)CC3)CC2)c2cc(Cl)ccc2O1 (stereo unspecified)	nt	nt	0%	nt	-10	nt
CCCN1CCc2c(sc3nc(SCC)n(-c4ccc(OC)cc4)c(=O)c23)C1	0.59µM*	0%	3%	5.9µM*	nt	?
CN(C)C(=O)c1ccc(NC(=O)c2cccc(S(=O)(=O)N3CCCc4ccccc43)c2)cc1	9.3µM*	1%	2%	5.2µM*	?	?
CCOC(=O)c1c(C)[nH]c(C)c1C(=O)COC(=O)c1ccc(Cl)c(S(=O)(=O)NCc2ccccc2)c1	?	8%	-30%	nt	-24	7.1µM*
COc1ccc(Cc2[nH]n3c(=O)cc(C)nc3c2-c2ccccc2)cc1	5%	0%	nt	-1%	-36	5%
CC(C)(C)OC(=O)N1CCN(c2ccc(CNC(=O)c3ccc(Cl)cc3)cc2)CC1	34%	-1%	-27%	?	-95*	?
CC(=O)c1c(COC(=O)c2ccc(F)cc2)nc2ccccc2[n+]1[O-]	?	1%	-31%	-23%	10	-26%
Cc1cccc(OCC(=O)Nc2ccc3c(c2)nc(CCN2CCCCC2)n3C)c1	?	?	-8%	?	-86*	-22%
CCOc1cc(NC(=O)C(C)C)c(OCC)cc1NC(=O)Nc1ccccc1	12µM*	-3%	5%	-19%	-10	-10%
CCOC(=O)c1ccc(N=C2SC(C(=O)NC)CC(=O)N2Cc2ccc(F)cc2)cc1 (stereo unspecified)	1.7µM*	-3%	0%	-25%	-36	24%
COc1ccc(C(=O)NCCc2nnc3ccc(SCC(=O)N4CCCC4)nn23)cc1	19%	-1%	6%	23%	-1	17%
Cc1cc2nc(C)n(CCCNC(=O)Nc3cccc4ccccc34)c2cc1C	-6%	3%	0%	nt	-80*	?
CC(C)c1cccc(C(C)C)c1NC(=O)OC1CCCCC1	nt	nt	nt	nt	-25	nt
CCc1ccc(C(C(=O)NC(C)(C)CC)N(Cc2ccco2)C(=O)Cn2nnc3ccccc32)cc1 (stereo unspecified)	16%	-11%	-3%	12µM*	0	?
O=C(NCCc1csc(-c2ccc(F)cc2)n1)c1c(F)cccc1Cl	nt	nt	-13%	nt	-38	nt
CCOc1ccc(NS(=O)(=O)c2ccc(C(=O)NCC3(N4CCCCC4)CCCCC3)cc2)cc1	?	-8%	-9%	?	19	?
Cc1cc(S(=O)(=O)Nc2ccc(C(=O)NCC3(N(C)C)CCCCC3)cc2)ccc1F	10µM*	10%	1%	?	-11	-10%
O=C(NCCc1c[nH]c2ccccc12)c1cc(S(=O)(=O)N2CCCCC2)ccc1N1CCOCC1	66%	7%	-2%	7.4µM*	-13	14%
CCSc1ncc(Cl)c(C(=O)Nc2ccc(S(=O)(=O)N(C)c3ccccc3)cc2)n1	nt	nt	13%	nt	-22	nt
O=C(CCCCn1c(=O)c2ccccc2n(CC(=O)Nc2cccc(F)c2)c1=O)NCc1ccccc1Cl	nt	nt	17%	nt	13	nt
CC(=O)Nc1ccc(S(=O)(=O)NCCC(=O)N2CCN(C(c3ccccc3)c3ccccc3)CC2)cc1	10µM*	-6%	-5%	12µM*	?	11%
SMILES	Pf growth 96h	SARS PLpro yeast	Sm TGR inh	Pf growth 48h	HCMV antiviral	HCV inhibitor
CN(CCCS(=O)(=O)[O-])c1ccc(/C=C/c2ccc3ccccc3[n+]2C)cc1	?	-1%	0%	24%	94	19%
O=[N+]([O-])c1cccc(/C(=N/N=C/c2ccccc2Br)C23CN4CN(CN(C4)C2)C3)c1	?	8%	0%	?	38	25%
CCc1c(C)sc2c1CCN(Cc1ccccc1F)C2c1ccccc1 (stereo unspecified)	nt	nt	-2%	nt	-105*	nt
COc1ccc(C2=C(C(C)=O)Sc3nnc(-c4ccc(C)cc4)n3N2C(C)=O)cc1OC	nt	nt	-3%	nt	-99*	nt
Cc1ccc(-c2cc(C(=O)N3CCN(c4ccccc4)CC3)c3ccccc3n2)cc1C	nt	nt	-4%	nt	52	nt
CC1CCN(CC(=O)Nc2ccc(N3CCCCCC3)cc2)CC1	?	0%	-3%	?	-5	?
COc1ccc(CN2CN(S(=O)(=O)c3ccccc3)c3nc4ccccc4nc32)cc1	?	0%	0%	?	2	-20%
CN(Cc1ccccc1)C(=O)[C@@H]1CCCN1C(=O)[C@@H]1CCCN1C(=O)c1ccccc1	nt	nt	nt	nt	-11	nt
CCN(c1ccc(NC(=O)c2ccc(Cl)nc2)cc1)C(C)C	25%	1%	0%	6%	-31	15%
CCn1c(=N)n(CC(=O)C(C)(C)C)c2ccccc21	9.3µM*	16%	-3%	nt	11	6%
Cc1nc(-c2cccc(NC(=O)COc3ccc(Cl)cc3)c2)cs1	1%	-3%	17%	12%	-64*	nt
O=C(Cc1ccc(Br)cc1)Nc1cccc(S(=O)(=O)N2CCOCC2)c1	?	-3%	-1%	-22%	-22	-6%
CCCCOc1ccc(C(=O)N(Cc2ccc(C(C)C)cc2)C2CCS(=O)(=O)C2)cc1 (stereo unspecified)	nt	nt	-2%	nt	33	nt
COc1ccc(C2(C)NC(=O)N(CC(=O)Nc3ccc(Br)c(C)c3)C2=O)cc1OC (stereo unspecified)	16%	2%	5%	3%	10	?
CN(C)c1cc[n+](CC(=O)c2ccc(OC(F)F)cc2)cc1	0.74µM*	-2%	10%	0.74µM*	?	14%
CNS(=O)(=O)c1cn(CC(=O)N(C)Cc2ccccc2)cc1S(=O)(=O)NC	13%	2%	10%	27%	?	9%
COc1cc(C)c(CNc2ccc(OC)c(OC)c2)cc1C	nt	5%	?	9.3µM*	nt	nt
CCc1ccc(C(C(=O)NCc2ccc(OC)cc2)N(CCOC)C(=O)Cc2cccs2)cc1 (stereo unspecified)	1.5µM*	-16%	-15%	4.1µM*	?	-27%

Source: PubChem
